# Screens (PubChem BioAssay)
# SW480 rereplic: induces DNA re-replication in SW480 colon adenocarcinoma cells. SW480 DNA re-replication, Hoechst DNA content imaging, 48 h. Potency, µM (doses to about 46.1 µM), for the others: at the highest dose re-replication activation, hits mostly activators. 340,000 compounds, 1.8% hits; also: % of control where 0% means no effect; nearly all actives have a fitted effect of over 55% in size
#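 SW480 cells exposed to compounds for 48 hr at 37 C, 5% CO2, then Hoechst-stained 40 min. Nuclear DNA content imaged by fluorescence scanning (405 nm excitation, 500-530 nm emission); re-replication scored as increased high-intensity nuclei.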
# KB-V1 cytotox: kills drug-selected multidrug resistant KB-V1 cells | KB-V1 MDR cells viability, CellTiter-Glo, 72 h | 400,000 compounds, 3.4% hits | Potency, µM (doses to about 46.1 µM), actives largely listed as cytotoxic | AID 1347076; also: % is scaled to controls: 0 for no effect and ±100 for the full control effect; nearly all actives have a fitted effect of over 60% in size
#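 Luminescent ATP read-out (CellTiter-Glo, 10 min) measures survival of drug-selected KB-V1 MDR cells after 72 h, 37 degrees C compound exposure. Medium: phenol-red-free DMEM, 10% FBS. Values from fitted concentration-response curves.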
# HT1080 IDH1KD tx: kills HT-1080 cells with IDH1 knockdown; HT-1080 IDH1 knockdown viability, ATP luminescence, 48 h; Potency, µM (series often up to 46.1 µM), for the others: top-dose activity, negative = toxicity, actives largely listed as cytotoxic; 360,000 compounds, 2% hits; AID 686971;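 also: 0% = DMSO wells and -100% = cell-free medium wells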
#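 Assay cells: HT-1080 with IDH1 knockdown, 750 per well, RPMI/5% FBS. Exposure: 48 h at 37 °C following 2 h pre-incubation. Read: CellTiter-Glo luminescence; fitted concentration-response, curve class assigned.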
# MCF10A rereplic: DNA re-replication induction in MCF 10a cells. MCF 10A DNA re-replication, Hoechst nuclear intensity, 48 h. Potency, µM (highest dose often 46.1 µM), for the others: top-dose activity, positive = re-replication, actives largely listed as activators. 350,000 compounds, 2.9% hits; also: % of control where 0% means no effect; nearly all actives have a fitted effect of over 50% in size
# KB-3-1 tox: kills parental KB-3-1 adenocarcinoma cells. AID 1347075. Potency, µM (doses to about 46.1 µM), usual class: cytotoxic. 400,000 compounds, 1.4% hits. KB-3-1 viability, CellTiter-Glo ATP luminescence, 72 h; also: % is scaled to controls: 0 for no effect and ±100 for the full control effect; nearly all actives have a fitted effect of over 60% in size
#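 KB-3-1 parental drug-naive adenocarcinoma cells in DMEM/10% FBS, incubated 72 h at 37 C with pin-transferred compounds across a concentration series. Viability by CellTiter-Glo luminescence; concentration-response curves fitted after normalization.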
# HT1080-NT tox: kills 2HG-producing HT-1080-NT fibrosarcoma cells; HT-1080-NT fibrosarcoma viability, CellTiter-Glo ATP luminescence, 48 h; Potency, µM (highest dose often 46.1 µM), for the others: top-dose activity, negative = less viability, most hits filed as cytotoxic; 360,000 compounds, 1.6% hits; AID 686970;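 also: NT is the 2HG producing partner of a matched IDH1 knockdown line; 0% = DMSO-treated cells and -100% = media-only wells without cells; nearly all actives have a fitted effect of over 55% in size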
#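 Viability of the 2HG-overproducing fibrosarcoma line after 48 hours of compound exposure at 37 degrees C was determined by luminescence with CellTiter-Glo, and concentration-effect curves were then fitted and categorized.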
# Numbers without * were called inactive; i = inactive; ? = inconclusive; nt = no result shown; [ ] = remark or other dose. Hits are enriched below; roughly 8% of the tested compounds scored in any of these assays. Calls follow the shape of the dose curve; as a rule, active = well fitted curve in the direction sought with a large enough effect; inconclusive = small, poorly fitted or top-dose-only effect, or another doubt; inactive = no such curve, though single readings can be large; an effect the other way counts as inactive or inconclusive. Potency is read from the fitted curve at half-maximal effect.
SMILES,SW480 rereplic,KB-V1 cytotox,HT1080 IDH1KD tx,MCF10A rereplic,KB-3-1 tox,HT1080-NT tox
CCC(=O)N1CCc2cc(Br)cc(S(=O)(=O)N3CCCCCC3)c21,-7%,?,-2%,9%,i,-9%
Cc1ccc(NC(=O)C2(C)CCN2C(=O)Cc2ccc(C(C)(C)C)cc2)cc1C (stereo not given),nt,i,?,nt,i,18µM*
CC1CCCN(S(=O)(=O)c2cc(C(=O)NCc3ccccc3Cl)n(C)c2)C1 (stereo not given),nt,i,nt,nt,i,nt
COc1ccc(CCN2CC(C(=O)OCC(=O)N(C)CC(=O)Nc3ccccc3Cl)CC2=O)cc1OC (stereo not given),4%,?,7%,0%,i,3%
COc1ccc(NC(=O)COC(=O)c2cc(=O)c3ccccc3o2)cc1OC,-3%,i,7%,-4%,i,2%
COc1ccccc1CNc1ccc(-c2nc(-c3cccc(C)c3)no2)cc1[N+](=O)[O-],nt,i,nt,nt,i,nt
COc1ccc(C2CC(=O)N(CC(=O)Nc3ccc(C)c(Cl)c3)c3ccccc3S2)cc1OC (stereo not given),nt,18µM*,nt,nt,?,nt
Cc1ccc2c(c1)c(=O)c(Br)c(C)n2Cc1ccccc1,1%,18µM*,1%,?,?,6%
CCCCNC(=O)c1cc2c(=O)n3cccc(C)c3nc2n(CCN2CCOCC2)c1=N,?,10µM*,16%,?,i,6%
CCCN1CNc2c(c(=O)[nH]c(=S)n2CCCc2ccccc2)C1,nt,nt,-29%,nt,nt,-23%
CC(=O)c1c(C)[nH]c(C(=O)CSc2nnc(-c3ccco3)n2Cc2ccccc2)c1C,-2%,18µM*,-20%,15%,i,-1%
Cn1c(N2CCCCC2)nc2c1c(=O)n(Cc1cccc(Br)c1)c(=O)n2C,-6%,10µM*,15%,6%,i,5%
OC1(C#Cc2c(-c3ccsc3)oc3ccc(N4CCOCC4)cc23)CCCCC1,?,i,?,?,?,?
Cc1c(-c2nsc(NC(=O)c3ccccc3)n2)nnn1-c1ccc(C(F)(F)F)c(Cl)c1,nt,i,nt,nt,i,nt
COC(=O)C1=C(C)NC(=S)NC1c1ccc(-c2cccc(Cl)c2)o1 (stereo not given),18µM*,i,28%,?,i,23%
C=C1C(=O)C=C2CN(C(=O)c3ccccc3)[C@@](Cc3ccc(F)cc3)(C(=O)OC)[C@@H]12,1.3µM*,4.6µM*,5.8µM*,3.7µM*,5.2µM*,12µM*
CCC(OC(=O)C(NC(=O)c1ccccc1)c1ccccc1)C(=O)Nc1cc(C)on1 (stereo not given),?,i,0%,5.8µM*,i,0%
Cc1ccc(N=C2C(=O)Nc3ccccc32)c(C)c1,-6%,i,-1%,6%,i,-6%
COc1ccc(CCNC(=O)Cc2ccc(OCc3ccccc3)c(OC)c2[N+](=O)[O-])cc1OCc1ccccc1,-6%,2.6µM*,0%,?,?,-1%
CCCCC(CC)C(=O)Oc1ccc(O)c(C(C)(C)C)c1 (stereo not given),9%,i,23µM*,4.1µM*,i,16µM*
Cc1cccc(C)c1OCC(O)CN(Cc1ccccc1O)C1CCCCC1 (stereo not given),?,?,?,?,?,9.2µM*
Cn1ccc2c(-c3ccc(C(=O)O)cc3)cc3c(c21)C1CCC3O1 (stereo not given),nt,i,18%,nt,i,12%
OC[C@@H]1CN(Cc2ccc(-c3ccccc3)cc2)C[C@H](n2cnc3c(NCc4ccc(F)cc4)ncnc32)O1,nt,?,?,nt,?,18µM*
CN(C)c1ccc(/C=C/c2cccc3cc4ccccc4nc23)cc1,nt,i,nt,nt,4.1µM*,nt
CC1CCN(S(=O)(=O)c2ccc3c(c2)N(CC(=O)NCCN(C)C)C(=O)CS3)CC1,nt,?,nt,nt,i,nt
SMILES,SW480 rereplic,KB-V1 cytotox,HT1080 IDH1KD tx,MCF10A rereplic,KB-3-1 tox,HT1080-NT tox
S=C(NCc1cccc(Cl)c1)NC1CCCCC1,-17%,18µM*,-1%,?,?,-1%
COc1ccccc1NC(=O)CN(C)S(=O)(=O)c1cc(C)ccc1OC,-2%,21µM*,-2%,3%,i,3%
CSc1nnc(-c2sc3cc(C(F)(F)F)cnc3c2-c2ccccc2)n1C,14%,3.7µM*,-27%[9.24 µM],4.6µM*,6.5µM*,?
O=C(CS(=O)(=O)c1ccccc1)Nc1ncc([N+](=O)[O-])s1,0%,i,14%,-2%,i,11%
CN1CCN(CCNC(=O)Cn2c(=O)c3cccn3c3ccc(F)cc32)CC1,-1%,i,0%,1%,i,1%
Cc1ccc(-n2c(C)c3c(C)nnc(C)c3c2C)cc1N,-2%,i,2%,0%,i,0%
COc1ccc(NC(=O)c2sc3nc(C)c(C(=O)Nc4ccc(C)cc4C)c(-c4sccc4C)c3c2N)cc1,nt,i,nt,nt,i,nt
COc1ccccc1N1CCN(c2nc3c(C)cccn3c(=O)c2C=O)CC1,-3%,23µM*,?,9%,i,-15%
CCOc1ccc(Nc2cc(C)c3ccccc3n2)cc1,17%,i,-30%,?,i,-22%
CCCn1nnnc1NCc1ccc(OC)cc1OC,0%,i,2%,4%,i,-1%
Cc1ccccc1NC(=O)c1cccc(NC(=O)c2ccccc2C(=O)O)c1,-137%,i,11%,6%,i,11%
Cc1cc2c(cc1NS(=O)(=O)c1cccc(C#N)c1)n(C)c(=O)c(=O)n2C,nt,i,nt,nt,i,nt
O=C(c1ccc(N2CCCC2)c([N+](=O)[O-])c1)N1CCc2ccccc2C1,93%,2.6µM*,-11%,?,?,-7%
CO[C@H]1CN(C)C(=O)c2cc(NC(=O)c3cc(C)on3)ccc2OC[C@@H](C)N(C(=O)C2CC2)C[C@H]1C,nt,i,12%,nt,i,18%
Cc1ccc(Nc2nc(-c3ccccc3)nc3ccccc23)cc1,nt,?,nt,nt,i,nt
Cc1ccc(Cn2cccc2/C=C2/C(=N)N3C=CSC3=NC2=O)cc1,8%,i,?,14%,i,-25%
